High-throughput results deposited in PubChem by National Center for Advancing Translational Sciences (NCATS).
Hits are enriched below; roughly 17% of the tested compounds scored in any of these assays.
ClpP mod – qHTS Assay for Activators of ClpP; purified B. subtilis ClpP, FRET peptide cleavage, 20 min; Potency, µM (doses to about 57.5 µM), for inactives: at the top dose activity change, negative = active; ATP-dependent Clp protease proteolytic subunit (Bacillus subtilis (strain 168)), P80244; 340,000 tested, 1.9% active; active = well fitted falling curve with a large enough effect; inconclusive = small, poorly fitted or top-dose-only effect; inactive = no such curve, though single readings can be large or run the other way; also: the source files actives as falling curves though it sought activators and does not explain the sign; nearly all actives have a fitted effect of over 65% in size
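FRET quenching reversal measured ClpP activation: 10 microg/mL B. subtilis ClpP at pH 8 with the FRET-FV decapeptide, read at 430 nm after 320 nm excitation. The 20-min minus 0-min signal was scaled between DMSO/no-enzyme wells and ADEP (5.8 microM final).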
TDP1 cell noCPT – qHTS for Inhibitors of human tyrosyl-DNA phosphodiesterase 1 (TDP1): qHTS in cells in absence of CPT | 420,000 tested, 15% active | AID 686978, 2013 | Potency, µM (highest dose often 46.2 µM), for the others: at the highest dose activity change, negative = growth inhibition, hits mostly inhibitors | DT40 Tdp1-/- hTDP1 cells, no CPT, ATP luminescence, 48 h; also: % is scaled to controls: 0 for no effect and ±100 for the full control effect; nearly all actives have a fitted effect of over 55% in size
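DT40 Tdp1-/-;hTDP1 cells, no CPT (DMSO vehicle only), 400 cells/well; compounds pin-transferred; ≥48 hr, 37 °C; CellTiter-Glo 30 min RT dark, luminescence read.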
TDP1 cell CPT – growth inhibition of DT40 Tdp1-/-;hTDP1 cells with camptothecin (screen for TDP1 inhibitors). chicken DT40 Tdp1-/-;hTDP1 cells + 20 nM CPT, ATP luminescence, 48 h. Potency, µM (top dose mostly 46.2 µM), for inactives: at the top dose activity change, negative = growth inhibition, most hits filed as inhibitors. 420,000 tested, 12% active. AID 686979; also: % is scaled to controls: 0 for no effect and ±100 for the full control effect; nearly all actives have a fitted effect of over 55% in size
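Chicken DT40 Tdp1-/- cells stably complemented with human TDP1 were seeded at 400 cells/well in medium containing 20 nM camptothecin, exposed to pin-transferred compounds, and grown at 37 °C for at least 48 hr. Viability was read as ATP luminescence.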
TDP1 inh – TDP1 (human) enzyme inhibition; Q9NUW8; recombinant TDP1, AlphaScreen DNA substrate cleavage; 350,000 tested, 0.28% active; Potency, µM (top dose mostly 130 µM), for the others: at the highest dose activity change, negative = inhibition, hits mostly inhibitors; also: % is scaled to controls: 0 for no effect and ±100 for the full control effect; nearly all actives have a fitted effect of over 40% in size
Target sequence (Q9NUW8 whole entry, looked up): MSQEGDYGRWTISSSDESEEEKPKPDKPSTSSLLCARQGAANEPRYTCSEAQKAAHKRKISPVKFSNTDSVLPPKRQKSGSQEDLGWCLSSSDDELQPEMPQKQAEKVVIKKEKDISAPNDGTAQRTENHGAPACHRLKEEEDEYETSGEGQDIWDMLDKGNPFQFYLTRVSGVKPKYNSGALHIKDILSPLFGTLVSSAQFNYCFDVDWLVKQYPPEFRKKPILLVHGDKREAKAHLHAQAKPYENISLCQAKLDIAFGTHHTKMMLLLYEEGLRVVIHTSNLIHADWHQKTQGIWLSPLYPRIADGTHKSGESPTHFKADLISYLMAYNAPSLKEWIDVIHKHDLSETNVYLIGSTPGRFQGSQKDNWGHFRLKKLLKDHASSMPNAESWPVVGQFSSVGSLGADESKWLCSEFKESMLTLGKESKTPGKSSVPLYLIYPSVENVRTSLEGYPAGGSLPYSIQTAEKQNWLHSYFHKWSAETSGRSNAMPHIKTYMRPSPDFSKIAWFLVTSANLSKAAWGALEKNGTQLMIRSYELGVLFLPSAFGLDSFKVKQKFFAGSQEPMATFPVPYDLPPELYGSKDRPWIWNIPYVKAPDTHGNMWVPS
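Enzyme-compound mixtures sat 15 min at room temperature, followed by a 5 min reaction with 15 nM final substrate and 10 min with AlphaScreen beads. Recombinant human Tdp1 was used at 1 nM final.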
* hit, by the source's call; ? = inconclusive; · = no result shown; [ ] = another dose, or the depositor's remark. Unless noted, calls follow the shape of the dose curve; as a rule, active = well fitted curve in the direction sought with a large enough effect; inconclusive = small, poorly fitted or top-dose-only effect, or another doubt; inactive = no such curve, though single readings can be large; an effect the other way counts as inactive or inconclusive. Potency is read from the fitted curve at half-maximal effect.

SMILES | ClpP mod | TDP1 cell noCPT | TDP1 cell CPT | TDP1 inh
Cn1nc(C(=O)NCCN2Cc3ccccc3OC(c3ccsc3)C2)c2ccccc2c1=O (stereo unspecified) | · | -9.3% | -13.4%[9.04 µM] | ·
C=CCN(CC=C)C(=S)NC(=O)c1ccc([N+](=O)[O-])cc1 | 1.6% | 3.66µM* | 5.8µM* | 2.3%
CN(c1cccc(F)c1)c1cc2c(c3c1ccn3C)C1CCC2O1 (stereo unspecified) | -27.4% | 16.4µM* | 16.4µM* | ·
COc1cc2c(NC3CCN(C)CC3)nc(N3CCCN(C)CC3)nc2cc1OCCCN1CCCCC1 | 3.2% | 10µM* | 17.8µM* | ·
COC(=O)c1c(NC(=O)C2CC2)sc(C(=O)Nc2ccccc2)c1C | 0.4% | ? | ? | 2.7%
CN(C)S(=O)(=O)N1CCC(Oc2cccc(C(=O)NC3CCCCC3)c2)CC1 | -1.1% | ? | 18.4µM* | 1.7%
Cn1nc(C2CC2)cc1NC(=O)C1(C)CCN1C(=O)Cc1ccc(-c2ccccc2)cc1 (stereo unspecified) | -2.4% | 20.6µM* | 20.6µM* | ·
CC(=O)N1CCC[C@H]1C(=O)NCC1Cc2cc(F)cc(-c3ccc(F)c(C)c3)c2O1 (stereo partly specified) | · | -22.8% | -4.1%[9.04 µM] | ·
CCN(Cc1ccc(O)cc1)CC1CCCN(CCc2cccc(F)c2)C1 (stereo unspecified) | 0.2% | ? | 16.4µM* | ·
C[C@H]1CN([C@@H](C)CO)C(=O)CCCn2nncc2CO[C@@H]1CN(C)C(=O)c1ccc2ccn(C)c2c1 | 3.8% | -8.2% | -17.3% | ·
COC(=O)c1ccc2nc(-c3cccc(Cl)c3)c(Cc3cccc(F)c3)n2c1 | ? | 9.2µM* | 16.4µM* | ·
Cc1cc(C(=O)Nc2nc3c(C)cccc3s2)c(C)o1 | -12.8% | -27.2% | -26.2% | 4.2%
COc1ccc(C(=O)Nc2nc3c(s2)CCCC3)cc1Cl | -13.7% | 14.6µM* | ? | -3.6%
NS(=O)(=O)c1ccc(NNC(=O)c2ccccc2)cc1 | 0.0% | -2.4% | 0.7% | ·
O=C(Nc1cccc(-c2nnc(-c3ccccc3)o2)c1)c1ccco1 | -1.5% | ? | -26.3% | 2.1%
CC(C)(C)C1CCC(=O)N(CCOc2ccccc2)CC1 (stereo unspecified) | 0.5% | ? | ? | ·
Cc1ccccc1NC(=O)Cn1c(=O)n(Cc2ccco2)c(=O)c2cccnc21 | -3.3% | ? | ? | -1.0%
CCOC(=O)c1c(C)c(-c2ccccc2)n(CC(=O)Nc2cc(C)ccc2OC)c1C | -1.4% | 18.4µM* | ? | 1.0%
COC(=O)[C@@]1(Cc2ccc(F)cc2)[C@H]2c3cc(C(=O)N4CCCC4)n(CCc4ccc(OC)c(Br)c4)c3C[C@H]2CN1C(=O)c1ccccc1 | -2.2% | 18.4µM* | ? | 9.9%
CCCCC[C@H](O)CC[C@H]1[C@H](O)CC(=O)[C@@H]1CCCCCCC(=O)O | · | 3.9%[4.12 µM] | 3.5%[4.12 µM] | 8.5%
CC(=O)Oc1ccccc1N(C(C)=O)S(=O)(=O)c1ccc2ccccc2c1 | · | -20.3% | -14.6% | 4.8%
CO/N=C/c1ccc(N2CCN(C(=O)c3ccc(F)cc3)CC2)c([N+](=O)[O-])c1 | -1.0% | 14.6µM* | 14.6µM* | 9.3%
CN(NS(=O)(=O)c1ccccc1)C(=O)c1ccccc1 | · | 12.1% | 11.2% | ·
Cc1ccc(-n2nc(CO)c(C(=O)NCc3cccs3)n2)cc1C | 28.2µM* | -15.3% | -24.6% | 4.7%
COCCOC(=O)c1c(C)oc2ccc(O)c(CN3CCC(C)CC3)c12 | -0.1% | -20.0% | -22.8% | 4.1%
SMILES | ClpP mod | TDP1 cell noCPT | TDP1 cell CPT | TDP1 inh
Cc1cc(C(=O)CN2CCN(CC(=O)Nc3ccc(F)cc3)CC2)c(C)n1C1CC1 | 1.5% | 2.2% | -19.3% | 0.0%[56.1 µM]
CCN(C(=O)COC(=O)CCCN1C(=O)c2cccc3cccc(c23)C1=O)C1CCS(=O)(=O)C1 (stereo unspecified) | 28.2µM* | -8.4% | 2.1% | -5.0%
CN(C)S(=O)(=O)Oc1cccc(C(=O)Nc2ccccc2Cl)c1 | -0.4% | ? | ? | -2.9%
CCCCCNC(=O)C(c1ccnc2ccccc12)n1c(=O)c(-c2cc3ccccc3[nH]2)nc2ccccc21 (stereo unspecified) | -18.5% | ? | ? | ·
COc1ccccc1/C=C/C(=O)OC(C)CN1CCOCC1 (stereo unspecified) | 31.6µM* | -16.9% | -22.2% | -2.0%
CN(C)S(=O)(=O)c1ccc(C(=O)Nc2ccn(C)n2)cc1 | · | 2.9% | 9.9% | -0.3%
N#Cc1c2n(c3c(-c4ccccc4)ncnc13)CCC2 | 31.6µM* | ? | -1.4% | 2.0%
